According to PubChem BioAssay (Tox21):
“And” between values parts separate entries of the source, which are not always exact repeats. Identical values can stand only once. Records with an inconclusive call do not appear. Where a call stands in place of a potency, no number is given. A structure can be active in one record and inactive in another. The source made the active and inactive calls. Calls come from the whole dose curve; as a rule, active = well fitted activation curve with a large enough effect in the repeat runs; inconclusive = weak or mixed curves; inactive = flat fitted curve, though single readings scatter.

assay: A CellTox Green Cytotoxicity Assay to monitor cytotoxicity in HepG2 cells - 16 hour (AID 1224876); conditions: CellTox Green fluorescence; series mostly up to 76.8 µM; note: nearly all actives have a fitted effect of over 45% in size
From the text: National Center for Advancing Translational Sciences [NCATS]
NIH Chemical Genomics Center [NCGC]
U.S. Environmental Protection Agency [EPA]
National Institutes of Environmental Health Sciences [NIEHS]
National Toxicology Program [NTP]
Cell-based models are critical for drug discovery. Determining the natural cytotoxic effects resulting from test compounds is an essential research activity. A CellTox Green Cytotoxicity Assay to monitor cytotoxicity in real time of continues cell culture during 40 hours of the compound treatment was used to screen Tox21 10K library compounds in HepG2 cells. CellTox Green Cytotoxicity Assay is a nonlytic, homogeneous, biofluorescent method to measure cytotoxicity in cell culture after experimental manipulation. The assay system uses a proprietary asymmetric cyanine dye that is excluded from viable cells but preferentially stains the dead cell's DNA. […] Viable cells produce no appreciable increases in fluorescence. Therefore, the fluorescence signal produced by the binding interaction with dead cell DNA is proportional to cytotoxicity.
The mixture of HepG2 cell suspension and reagents were dispensed at 600cells/6 ul/well in 1536-well tissue culture treated black solid bottom plates using a Multidrop dispenser. After the assay plates were incubated at a 37 C/5% CO2 incubator for 5 hours, 23 nL of compounds dissolved in DMSO, positive and negative controls was transferred to the assay plate by a pintool work station. The plates were incubated at 37 C for 40 hours. The fluorescence intensity were measured at 0h, 8h, 16h, 24h, 32h and 40h time points using ViewLux plate reader during compound treatment.
Potency is the fitted concentration of half-maximal effect.

| Structure (SMILES) | Potency |
| --- | --- |
| O=c1[nH]cnc2c1ncn2[C@H]1CC[C@@H](CO)O1 | inactive |
| COc1cccc(O)c1O | inactive |
| O=C1NC(=O)C(c2ccccc2)(c2ccccc2)N1 | inactive and 23.9 µM (active) |
| CCCC[P+](CCCC)(CCCC)CCCC | inactive |
| O=CC(=O)c1ccccc1 | inactive |
| CC(C)c1c(C(=O)Nc2ccccc2)c(-c2ccccc2)c(-c2ccc(F)cc2)n1CC[C@@H](O)C[C@@H](O)CC(=O)O | inactive |
| COc1ccc(C(Cl)=C(c2ccc(OC)cc2)c2ccc(OC)cc2)cc1 | inactive |
| Nc1ccc([N+](=O)[O-])cc1O | inactive |
| CN[C@H]1CC[C@@H](c2ccc(Cl)c(Cl)c2)c2ccccc21 | 19 µM (active) |
| CC/C(=C(\c1ccccc1)c1ccc(OCCN(C)C)cc1)c1ccccc1 | 54.9 µM (active) [middle of 4 runs] |
| COc1ccc2cc(S(=O)(=O)N[C@H](CC(=O)N[C@H](Cc3ccc(CN4[C@H](C)CCC[C@@H]4C)cc3)C(=O)N(C)C(C)C)c3ccc4c(c3)OCO4)ccc2c1 | 52 µM (active) |
| Cc1cn([C@H]2C=C[C@@H](CO)O2)c(=O)[nH]c1=O | inactive |
| CC(=O)C(=O)O | inactive |
| Cc1cccc(C)c1 | inactive |
| Nc1ccc2c(c1)CN1C(=O)c3ccccc3C1=N2 | 10.4 µM (active) |
| CN(C)C(=O)Nc1ccc(Cl)c(Cl)c1 | inactive |
| O=C(O)CC(O)C(=O)O (stereo not given) | inactive |
| NC(=O)c1cccnc1 | inactive |
| CCOc1ccc(NC(C)=O)cc1 | inactive |
| CCCCC(CC)C(=O)O (stereo not given) | inactive |

| Structure (SMILES) | Potency |
| --- | --- |
| CC1(C)O[C@@H]2C[C@H]3[C@@H]4CCC5=CC(=O)C=C[C@]5(C)[C@@]4(F)[C@@H](O)C[C@]3(C)[C@]2(C(=O)CO)O1 | inactive |
| COc1ccc(CN(CCN(C)C)c2ccccn2)cc1 | inactive |
| CN(C)C(=S)SC(=S)N(C)C | inactive and 3.89 µM (active) |
| CN(N=O)C(=O)N[C@@H]1[C@@H](O)[C@H](O)[C@@H](CO)O[C@@H]1O | inactive |
| CC12CCC(CC1)C(C)(C)O2 | inactive |
| Cc1cc(C)nc(NS(=O)(=O)c2ccc(N)cc2)n1 | inactive |
| O=C1NS(=O)(=O)c2ccccc21 | inactive |
| C[C@](N)(Cc1ccc(O)c(O)c1)C(=O)O | inactive |
| O=S1(=O)OC(c2ccc(O)cc2)(c2ccc(O)cc2)c2ccccc21 | inactive |
| Nc1ccc(O)c([N+](=O)[O-])c1 | inactive |
| C1=CC2C3C=CC(C3)C2C1 (stereo not given) | inactive |
| CCCc1cc(=O)[nH]c(=S)[nH]1 | inactive |
| C=CCc1ccc(O)c(OC)c1 | inactive |
| CCOC(N)=O | inactive |
| O=C1O[C@H]([C@@H](O)CO)C(O)=C1O | inactive |
| CC(=O)Nc1c(I)c(NC(C)=O)c(I)c(C(=O)O)c1I | inactive |
| O=C(O)c1ccccc1 | inactive |
| Cc1c(C(=O)O)c(O)cc2c1C(=O)c1c(O)c([C@@H]3O[C@H](CO)[C@@H](O)[C@H](O)[C@H]3O)c(O)c(O)c1C2=O | inactive |
| CC(=O)CC(c1ccccc1)c1c(O)c2ccccc2oc1=O (stereo not given) | inactive |
| CC(C)C(=O)Nc1ccc([N+](=O)[O-])c(C(F)(F)F)c1 | inactive |
